Experimental data reported in PubChem BioAssay (NCATS).
Inconclusive results are not listed. Entries that show only a call come without a potency. Calls of active or inactive are those of the source. Calls come from the whole dose curve; as a rule, active = well fitted curve in the direction sought with a large enough effect; inconclusive = small, poorly fitted or top-dose-only effect, or another doubt; inactive = no such curve, though single readings can be large; an effect the other way counts as inactive or inconclusive.

What was measured:
[1] = target: Aldehyde dehydrogenase, mitochondrial (Homo sapiens) (UniProt P05091); experiment: qHTS for Inhibitors of the Aldehyde Dehydrogenase Family (ALDH2) Primary screen (AID 2061308); details: ALDH2 enzyme inhibition qHTS, 1536-well; series mostly up to 56 µM; note: nearly all actives have a fitted effect of over 55% in size
[2] = target: Retinaldehyde dehydrogenase 3 (Homo sapiens) (UniProt P47895); experiment: qHTS for Inhibitors of the Aldehyde Dehydrogenase Family (ALDH1A3) Primary screen (AID 2061315); details: ALDH inhibition qHTS; series mostly up to 56 µM

In the case of `Cc1ccnc(NC(=S)N2CCN(c3ncc(C(F)(F)F)cc3Cl)CC2)c1`, the Potency [1] is reported as “inactive” and the Potency [2] is reported as “inactive”.
`CCC12CCCN3CCc4c(n(c5ccccc45)C(O)C1)C32` (stereo not drawn) was tested, and the Potency [1] was “inactive” and the Potency [2] was “inactive”.
With `C[C@H](N)C(=O)Nc1ccc(Cl)cc1C(=O)c1ccc[nH]1` the Potency [1] was “inactive” and the Potency [2] was “inactive”.
In the case of `COc1ccc2nc(-c3cccc(F)c3)sc2c1`, the Potency [1] is reported as “inactive” and the Potency [2] is reported as “inactive”.
`Cc1cc2c(s1)c1cnn(Cc3ccc(F)cc3Cl)c(=O)c1n2C` was tested, and the Potency [1] was “inactive” and the Potency [2] was “inactive”.
For `NCc1ccc(Nc2ncc(F)c(Nc3ccccc3)n2)cc1`, the Potency [1] was “inactive” and the Potency [2] was “inactive”.
For `CCN(CC)CCCCn1c(-c2ccccc2)nc2c(N3CCOCC3)nc(C)nc21`, the Potency [1] was “inactive” and the Potency [2] was “inactive”.
For `Cc1cc2c(s1)c1cnn(Cc3ccccc3)c(=O)c1n2C`, the Potency [1] was “inactive” and the Potency [2] was “inactive”.
In the case of `CC(=O)C1=C(O)C2c3c[nH]c4cccc(c34)CC2C(C)(C)N(C)C1=O` (stereo not drawn), the Potency [1] is reported as “inactive” and the Potency [2] is reported as “inactive”.
`O=[S+]([O-])(c1c(F)cccc1F)N1CCN([S+](=O)([O-])c2c(F)c(F)c(F)c(F)c2F)CC1` was tested, and the Potency [1] was “inactive” and the Potency [2] was “inactive”.
In the case of `COc1ccccc1OC1=NS(=O)(=O)c2ccccc21`, the Potency [1] is reported as “inactive” and the Potency [2] is reported as “inactive”.
For `Cc1ccc(C(=O)NC(c2ccco2)c2cc(Cl)c3cccnc3c2O)cc1` (stereo not drawn), the Potency [1] was “inactive” and the Potency [2] was “inactive”.
With `CCCn1c(-c2ccc(F)cc2)nc2c(NCCN3CCSCC3)nc(C)nc21` the Potency [1] was “inactive” and the Potency [2] was “inactive”.
`Cc1ccccc1C(=O)N1CCc2cc(-c3nc(NC(=O)Cc4ccccc4)sc3C)ccc21` was tested, and the Potency [1] was “inactive” and the Potency [2] was “inactive”.
With `O=C(O)c1ccc(-c2noc(-c3ccccc3C(F)(F)F)n2)cc1` the Potency [1] was “inactive” and the Potency [2] was “inactive”.
`NC(=O)C1CCN(c2nc(-c3ccc(C(F)(F)F)cc3)cs2)CC1` was tested, and the Potency [1] was “inactive” and the Potency [2] was “inactive”.
With `CC(C)N1CCc2c(-c3nc4ccccc4s3)csc2C1` the Potency [1] was “inactive” and the Potency [2] was “inactive”.
With `COc1cccc(C2c3c(ncn(-c4cccc(OC)c4)c3=N)Oc3ccc4ccccc4c32)c1` (stereo not drawn) the Potency [1] was “inactive” and the Potency [2] was “inactive”.
`CC1(C)CCCC2(C)C1C(OC(=O)/C=C/C=C/C=O)C=C1COC(=O)C12O` (stereo not drawn) was tested, and the Potency [1] was “inactive” and the Potency [2] was “inactive”.
`CCn1c(-c2nonc2N)nc2c(C#CCO)ncc(OCCCN)c21` was tested, and the Potency [1] was “inactive” and the Potency [2] was “inactive”.
In the case of `CC(C)(C)c1ccc(-n2cnc3cc(C(=O)N4CCCCC4)ccc32)cc1`, the Potency [1] is reported as “inactive” and the Potency [2] is reported as “inactive”.
`COc1ccc(C2c3c(nc(Cc4ccccc4)[nH]c3=O)Oc3ccc4ccccc4c32)cc1OC` (stereo not drawn) was tested, and the Potency [1] was “inactive” and the Potency [2] was “inactive”.
`O=S(=O)(NCCCCNS(=O)(=O)c1c(F)cccc1F)c1ccc2c(c1)OCCO2` was tested, and the Potency [1] was “inactive” and the Potency [2] was “inactive”.
In the case of `Oc1cccc2cc(Nc3ccccc3)cnc12`, the Potency [1] is reported as “inactive” and the Potency [2] is reported as “inactive”.
`CCC(=O)Nc1ccc(Cl)cc1C(=O)c1ccc[nH]1` was tested, and the Potency [1] was “inactive” and the Potency [2] was “inactive”.
In the case of `c1nc(NCCCN2CCOCC2)c2cc(-c3ccc4c(c3)OCO4)ccc2n1`, the Potency [1] is reported as “inactive” and the Potency [2] is reported as “inactive”.
`Oc1ccc(CNc2ccc3ccccc3n2)c2cccnc12` was tested, and the Potency [1] was “inactive” and the Potency [2] was “inactive”.
`CCCn1c(C)nc2c(N(C)CCN(C)C)nc(C)nc21` was tested, and the Potency [1] was “inactive” and the Potency [2] was “inactive”.
For `O=[N+]([O-])c1ccc(CSc2nc3ncc(Br)cc3[nH]2)cc1`, the Potency [1] was “inactive” and the Potency [2] was “inactive”.
`Cc1ccc(OCCn2c(CCNC(=O)c3cc([N+](=O)[O-])ccc3[N+](=O)[O-])nc3ccccc32)cc1` was tested, and the Potency [1] was “inactive” and the Potency [2] was “inactive”.
`COc1ccc(-c2ccc3nnc(-c4ccccc4OC)n3n2)cc1OC` was tested, and the Potency [1] was “inactive” and the Potency [2] was “inactive”.
For `Cc1ccccc1-c1ccc(NC(=O)c2cccs2)cn1`, the Potency [1] was “inactive” and the Potency [2] was “inactive”.
In the case of `COc1cc(Nc2nc(-c3ccncc3)nc3ccccc23)ccc1NS(C)(=O)=O`, the Potency [1] is reported as “inactive” and the Potency [2] is reported as “inactive”.
With `CC(=O)Nc1cccc(S(=O)(=O)Nc2ccc(C)c(C)c2)c1` the Potency [1] was “inactive” and the Potency [2] was “inactive”.
With `O=C(/C=C/c1cccs1)Nc1cccc([S+](=O)([O-])Nc2ccccc2F)c1` the Potency [1] was “inactive” and the Potency [2] was “inactive”.
For `O=S(=O)(c1ccc2c(c1)OCCO2)C1CCC(S(=O)(=O)c2c(F)cccc2F)CC1` (stereo not drawn), the Potency [1] was “inactive” and the Potency [2] was “inactive”.
With `COc1cc(-c2nc(Nc3ccc(F)c(F)c3)c3ccccc3n2)ccn1` the Potency [1] was “inactive” and the Potency [2] was “inactive”.
For `COc1ccc(C2Nc3ccccc3C(=O)N2Cc2ccccc2)cc1COc1c(C)cccc1C` (stereo not drawn), the Potency [1] was “inactive” and the Potency [2] was “inactive”.
In the case of `Cc1ccccc1OC1=NS(=O)(=O)c2ccccc21`, the Potency [1] is reported as “inactive” and the Potency [2] is reported as “inactive”.
With `O=C1CCCC2=C1C(c1[nH]ncc1Cl)NC(=NCc1ccoc1)N2` (stereo not drawn) the Potency [1] was “inactive” and the Potency [2] was “inactive”.
For `Cn1cncc1CNc1ncnc2ccc(-c3ccc4c(c3)OCO4)cc12`, the Potency [1] was “inactive” and the Potency [2] was “inactive”.
For `COc1ccccc1NC(=O)c1ccc2ccccc2c1`, the Potency [1] was “inactive” and the Potency [2] was “inactive”.
For `CCCc1ccc(-c2csc(NC(=O)c3ccncc3NS(=O)(=O)c3ccc(C)cc3)n2)cc1`, the Potency [1] was “inactive” and the Potency [2] was “inactive”.
In the case of `O=C1c2ccccc2C(=O)N1C1CCCCC1`, the Potency [1] is reported as “inactive” and the Potency [2] is reported as “inactive”.
With `Cc1cc(NS(=O)(=O)c2ccc(NC(=O)Cc3ccc(F)c(Cl)c3)cc2)no1` the Potency [1] was “inactive” and the Potency [2] was “inactive”.
In the case of `CC(=O)Nc1nc(C)c(-c2nc(N3CCCC(O)C3)no2)s1` (stereo not drawn), the Potency [1] is reported as “inactive” and the Potency [2] is reported as “inactive”.
With `CN(C)S(=O)(=O)c1ccc(-c2nc(NCc3ccc(-c4ccnc(C(F)(F)F)c4)cc3)c3ccccc3n2)cc1` the Potency [1] was “inactive” and the Potency [2] was “inactive”.
With `CCC(=O)NC(c1ccc(C)cc1)c1cc([N+](=O)[O-])c2cccnc2c1O` (stereo not drawn) the Potency [1] was “inactive” and the Potency [2] was “inactive”.
`CCN1CCCC1Cn1c(-c2ccccc2)nc2c(NCCOC)nc(C)nc21` (stereo not drawn) was tested, and the Potency [1] was “inactive” and the Potency [2] was “inactive”.
For `Cc1cc(C)c(-c2nnc(NC(=O)Nc3ccc4ccccc4c3)s2)c(C)c1`, the Potency [1] was “inactive” and the Potency [2] was “inactive”.
With `O=C1CCCC2=C1C(c1[nH]ncc1Cl)NC(=NCc1ccccc1)N2` (stereo not drawn) the Potency [1] was “inactive” and the Potency [2] was “inactive”.
`NS(=O)(=O)c1ccc(Cc2c(-c3cccc(-c4ccccc4)c3)nn(-c3nc(C(=O)O)cs3)c2C2CC2)cc1` was tested, and the Potency [1] was “inactive” and the Potency [2] was “inactive”.
With `Cc1ccc([S+](=O)([O-])n2cc(Cc3ccc(-c4ccccc4)cc3)c3ccccc32)cc1` the Potency [1] was “inactive” and the Potency [2] was “inactive”.
For `O=C(Nc1nc(-c2ccccc2)cs1)c1ccncc1NS(=O)(=O)c1ccc(-c2ccccc2)cc1`, the Potency [1] was “inactive” and the Potency [2] was “inactive”.
`Cc1ccc(-c2cc(C(=O)Nc3ccc(-n4cncn4)cc3)c3ccccc3n2)cc1C` was tested, and the Potency [1] was “inactive” and the Potency [2] was “inactive”.
For `COc1ccc(NC(=O)C2=C(C)NC(Nc3nc4ccccc4o3)=NC2c2ccccc2Br)cc1` (stereo not drawn), the Potency [1] was “inactive” and the Potency [2] was “inactive”.
For `N#CN1CCC(NS(=O)(=O)c2ccc(F)cc2)C1` (stereo not drawn), the Potency [1] was “inactive” and the Potency [2] was “inactive”.
In the case of `COc1cccc(NC(=S)N2CCN(c3ncc(C(F)(F)F)cc3Cl)CC2)n1`, the Potency [1] is reported as “inactive” and the Potency [2] is reported as “inactive”.
For `O=C(O)c1cccc(S(=O)(=O)N2CCN(S(=O)(=O)c3ccc4c(c3)OCCO4)CC2)c1`, the Potency [1] was “inactive” and the Potency [2] was “inactive”.
With `Cc1ccc(-c2ccc(=O)n(CC(=O)N(C)[C@@H](C)c3ccccc3)n2)cc1` the Potency [1] was “inactive” and the Potency [2] was “inactive”.
With `Oc1cccc2cc(CNc3ccccc3F)cnc12` the Potency [1] was “inactive” and the Potency [2] was “inactive”.
In the case of `CCOC(=O)c1ccc(-c2ccc3ncnc(N(C)Cc4sccc4C)c3c2)o1`, the Potency [1] is reported as “inactive” and the Potency [2] is reported as “inactive”.
`Cc1ccc(C(=O)[C@H]2CC[C@@H](C(=O)Nc3ccc(S(=O)(=O)Nc4nccs4)cc3)C2)cc1C` was tested, and the Potency [1] was “inactive” and the Potency [2] was “inactive”.
In the case of `Cn1nnnc1Sc1ncnc2scc(-c3ccc4ccccc4c3)c12`, the Potency [1] is reported as “inactive” and the Potency [2] is reported as “inactive”.
